# Data published in the supplement of paper PMC4466140.
# Key:
# Assay in all cases: SPOT peptide array binding signal intensity (averaged, normalized) (arbitrary units (background-subtracted, floor 0; scale differs between SH3 domains)); higher = stronger binding of the SH3 domain to the peptide
# [1] = target: AgAbp1
# In short: (§1)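 To measure binding, SH3 domains from four yeast species were fused to GST, expressed in E. coli BL21(DE3) and purified on glutathione Sepharose. Each domain was incubated at 10 μg/ml overnight at 4°C on cellulose membranes with synthetic 15-mer peptides whose cysteines were replaced by serines. Anti-GST antibody, an HRP anti-mouse secondary and luminol were used for detection, and images were quantified with Genespotter. Reported binding signal is normalized, background-subtracted spot intensity averaged over replicates, in arbitrary units that differ between domains.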
# [2] = target: AgBbc1
# In short: as §1
# [3] = target: AgBem1-D1
# In short: as §1
# [4] = target: AgBzz1-D1
# In short: as §1
# [5] = target: AgBzz1-D2
# In short: as §1
# [6] = target: AgCyk3
# In short: as §1
# [7] = target: AgFus1
# In short: as §1
# [8] = target: AgHof1
# In short: as §1
# [9] = target: AgHse1
# In short: as §1
# [10] = target: AgLsb1
# In short: as §1
# [11] = target: AgLsb4
# In short: as §1
# [12] = target: AgMyo5
# In short: as §1
# [13] = target: AgNbp2
# In short: as §1
# [14] = target: AgRvs167
# In short: as §1
# [15] = target: AgSho1
# In short: as §1
# [16] = target: AgSla1-D1-D2
# In short: as §1
# [17] = target: AgSla1-D3
# In short: as §1
# [18] = target: CaAbp1-D1
# In short: as §1
# [19] = target: CaAbp1-D2
# In short: as §1
# [20] = target: CaBbc1
# In short: as §1
# [21] = target: CaBem1-D1
# In short: as §1
# [22] = target: CaBzz1-D1
# In short: as §1
# [23] = target: CaBzz1-D2
# In short: as §1
# [24] = target: CaCyk3
# In short: as §1
# [25] = target: CaFus1
# In short: as §1
# [26] = target: CaHof1
# In short: as §1
# [27] = target: CaHse1
# In short: as §1
# [28] = target: CaLsb1
# In short: as §1
# [29] = target: CaLsb4
# In short: as §1
# [30] = target: CaMyo5
# In short: as §1
# [31] = target: CaNbp2
# In short: as §1
# [32] = target: CaRvs167
# In short: as §1
# [33] = target: CaRvs167-3
# In short: as §1
# [34] = target: CaSho1
# In short: as §1
# [35] = target: CaSla1-D1-D2
# In short: as §1
# [36] = target: CaSla1-D3
# In short: as §1
# [37] = target: ScAbp1
# In short: as §1
# [38] = target: ScBbc1
# In short: as §1
# [39] = target: ScBem1-D1
# In short: as §1
# [40] = target: ScBzz1-D1
# In short: as §1
# [41] = target: ScBzz1-D2
# In short: as §1
# [42] = target: ScCyk3
# In short: as §1
# [43] = target: ScFus1
# In short: as §1
# [44] = target: ScHof1
# In short: as §1
# [45] = target: ScHse1
# In short: as §1
# [46] = target: ScLsb1
# In short: as §1
# [47] = target: ScLsb2
# In short: as §1
# [48] = target: ScLsb3
# In short: as §1
# [49] = target: ScLsb4
# In short: as §1
# [50] = target: ScMyo3
# In short: as §1
# [51] = target: ScMyo5
# In short: as §1
# [52] = target: ScNbp2
# In short: as §1
# [53] = target: ScPex13
# In short: as §1
# [54] = target: ScRvs167
# In short: as §1
# [55] = target: ScSho1
# In short: as §1
# [56] = target: ScSla1-D1-D2
# In short: as §1
# [57] = target: ScSla1-D3
# In short: as §1
# [58] = target: SpAbp1-D1
# In short: as §1
# [59] = target: SpBbc1
# In short: as §1
# [60] = target: SpBzz1-D1
# In short: as §1
# [61] = target: SpBzz1-D2
# In short: as §1
# [62] = target: SpCyk3
# In short: as §1
# [63] = target: SpHof1
# In short: as §1
# [64] = target: SpHof1-2
# In short: as §1
# [65] = target: SpHof1-3
# In short: as §1
# [66] = target: SpHse1
# In short: as §1
# [67] = target: SpLsb1
# In short: as §1
# [68] = target: SpLsb4
# In short: as §1
# [69] = target: SpMyo1
# In short: as §1
# [70] = target: SpNbp2
# In short: as §1
# [71] = target: SpPex13
# In short: as §1
# [72] = target: SpRvs167
# In short: as §1
# [73] = target: SpSla1-D1-D2
# In short: as §1
# [74] = target: SpSla1-D3
# In short: as §1
binder,measurement,setting,value
QPWTDQFEKLEKEVS,SPOT peptide array binding signal intensity,[1],≤ 0
same,SPOT peptide array binding signal intensity,[2],≤ 0
same,SPOT peptide array binding signal intensity,[3],15
same,SPOT peptide array binding signal intensity,[4],≤ 0
same,SPOT peptide array binding signal intensity,[5],22
same,SPOT peptide array binding signal intensity,[6],1.5
same,SPOT peptide array binding signal intensity,[7],≤ 0
same,SPOT peptide array binding signal intensity,[8],≤ 0
same,SPOT peptide array binding signal intensity,[9],26
same,SPOT peptide array binding signal intensity,[10],≤ 0
same,SPOT peptide array binding signal intensity,[11],≤ 0
same,SPOT peptide array binding signal intensity,[12],1.5
same,SPOT peptide array binding signal intensity,[13],≤ 0
same,SPOT peptide array binding signal intensity,[14],0.167
same,SPOT peptide array binding signal intensity,[15],≤ 0
same,SPOT peptide array binding signal intensity,[16],≤ 0
same,SPOT peptide array binding signal intensity,[17],≤ 0
same,SPOT peptide array binding signal intensity,[18],≤ 0
same,SPOT peptide array binding signal intensity,[19],≤ 0
same,SPOT peptide array binding signal intensity,[20],3.5
same,SPOT peptide array binding signal intensity,[21],≤ 0
same,SPOT peptide array binding signal intensity,[22],≤ 0
same,SPOT peptide array binding signal intensity,[23],≤ 0
same,SPOT peptide array binding signal intensity,[24],≤ 0
same,SPOT peptide array binding signal intensity,[25],≤ 0
same,SPOT peptide array binding signal intensity,[26],0.5
same,SPOT peptide array binding signal intensity,[27],≤ 0
same,SPOT peptide array binding signal intensity,[28],0.5
same,SPOT peptide array binding signal intensity,[29],≤ 0
same,SPOT peptide array binding signal intensity,[30],≤ 0
same,SPOT peptide array binding signal intensity,[31],23
same,SPOT peptide array binding signal intensity,[32],1.33
same,SPOT peptide array binding signal intensity,[33],0.5
same,SPOT peptide array binding signal intensity,[34],≤ 0
same,SPOT peptide array binding signal intensity,[35],≤ 0
same,SPOT peptide array binding signal intensity,[36],≤ 0
same,SPOT peptide array binding signal intensity,[37],1
same,SPOT peptide array binding signal intensity,[38],4.75
same,SPOT peptide array binding signal intensity,[39],≤ 0
same,SPOT peptide array binding signal intensity,[40],21
same,SPOT peptide array binding signal intensity,[41],11
same,SPOT peptide array binding signal intensity,[42],≤ 0
same,SPOT peptide array binding signal intensity,[43],≤ 0
same,SPOT peptide array binding signal intensity,[44],≤ 0
same,SPOT peptide array binding signal intensity,[45],67
same,SPOT peptide array binding signal intensity,[46],≤ 0
same,SPOT peptide array binding signal intensity,[47],≤ 0
same,SPOT peptide array binding signal intensity,[48],≤ 0
same,SPOT peptide array binding signal intensity,[49],3
same,SPOT peptide array binding signal intensity,[50],0.5
same,SPOT peptide array binding signal intensity,[51],0.75
same,SPOT peptide array binding signal intensity,[52],≤ 0
same,SPOT peptide array binding signal intensity,[53],181
same,SPOT peptide array binding signal intensity,[54],1
same,SPOT peptide array binding signal intensity,[55],≤ 0
same,SPOT peptide array binding signal intensity,[56],≤ 0
same,SPOT peptide array binding signal intensity,[57],16.2
same,SPOT peptide array binding signal intensity,[58],≤ 0
same,SPOT peptide array binding signal intensity,[59],1.5
same,SPOT peptide array binding signal intensity,[60],≤ 0
same,SPOT peptide array binding signal intensity,[61],≤ 0
same,SPOT peptide array binding signal intensity,[62],≤ 0
same,SPOT peptide array binding signal intensity,[63],≤ 0
same,SPOT peptide array binding signal intensity,[64],≤ 0
same,SPOT peptide array binding signal intensity,[65],≤ 0
same,SPOT peptide array binding signal intensity,[66],15.5
same,SPOT peptide array binding signal intensity,[67],≤ 0
same,SPOT peptide array binding signal intensity,[68],≤ 0
same,SPOT peptide array binding signal intensity,[69],≤ 0
same,SPOT peptide array binding signal intensity,[70],≤ 0
same,SPOT peptide array binding signal intensity,[71],≤ 0
same,SPOT peptide array binding signal intensity,[72],≤ 0
same,SPOT peptide array binding signal intensity,[73],3
same,SPOT peptide array binding signal intensity,[74],≤ 0
